Screens as filed in PubChem.
Only some compounds are listed: those with a hit (about 3.1% of all), similar ones and a draw of the others.
PAX8 reporter = lowers PAX8-driven luciferase in RMG-I cells; RMG-I TPO-luciferase reporter, SteadyGlo, 24 h; inhibition, % at 12.6 µM; hit rate 1.2% among 360,000;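 active = mean replicate inhibition at least 60% with every replicate also reaching 60%; inconclusive = only one of the two criteria is met; inactive = mean below 60% and not all replicates reaching 60%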;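 also: luciferase light reporting Pax8 driven TPO promoter activity; plate controls were median of neutral control wells for no effect and mitoxantrone controls for full effect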
TROY signal inh = TROY signaling inhibition. Q293 LMP1-TROYcd NF-kB luciferase reporter, 4 h. inhibition, % at 10 µM. hit rate 0.98% among 360,000;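 active = compounds whose plate-normalised and pattern-corrected inhibition of the luciferase reporter signal at the single screening dose is 50% or more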
TWEAK Fn14 block = blocks TWEAK-Fn14 interaction in a reporter cell assay; TWEAK-stimulated Fn14 reporter cells, luciferase luminescence, 8 h; inhibition, % at 10 µM; hit rate 2% among 360,000; in the data active = inhibition above about 50%
EBV LMP1 NFkB = inhibitors of Epstein-Barr LMP1-induced NF-kappaB reporter; LMP1-induced NF-kappaB luciferase reporter cells, luminescence; inhibition, % at 12.5 µM; hit rate 0.69% among 350,000; AID 504558; in the data active = inhibition above about 41%; inconclusive = no clear call, values can overlap the other calls;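 also: 0% = neutral control wells and 100% = reference inhibitor control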
LGR2 antag = inhibitors of bursicon-induced Drosophila LGR2 receptor cAMP signaling; HEK293 LGR2, CRE-luciferase, bursicon-stimulated, 4 h; inhibition, % at 9.99 µM; hit rate 0.35% among 380,000; AID 720647;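 active = drop in luminescence signal, shown as inhibition above about 50% in the replicate tests, limit read from the data, passing the limit was not always enough; inconclusive = probably only some replicates passing the limit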;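 also: agonist challenge used bursicon conditioned medium at about half maximal strength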
EWS-Fli inh = inhibitors of EWS/Fli oncoprotein transcriptional activity. inhibition, % at 12.6 µM. hit rate 0.67% among 350,000. A673 NR0B1-luciferase reporter, viability-normalised;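 active = mean inhibition of at least 50% after viability correction, with every replicate also passing that limit; inconclusive = mean reaches 50% but only one of two replicates passes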;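 also: firefly luciferase signal divided by Alamar Blue viability fluorescence both relative to DMSO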
The depositor's hits bear a star; ? = inconclusive; . = no result shown; ! = not active in a repeat.

SMILES	PAX8 reporter	TROY signal inh	TWEAK Fn14 block	EBV LMP1 NFkB	LGR2 antag	EWS-Fli inh
Cc1ccc(S(=O)(=O)N(C)C[C@@H]2Oc3cc(C#Cc4ccccc4)ccc3S(=O)(=O)N([C@@H](C)CO)C[C@@H]2C)cc1	21.2	.	.	.	2.0	12.1
COc1ccc(CN2C[C@@H](O)COC[C@H]3O[C@H](CC(=O)NCCN4CCCC4)CC[C@@H]32)cc1	-2.2	.	.	.	14.7	-2.7
Cc1noc(C)c1NC(=O)Nc1ccc2c(c1)C(=O)N([C@@H](C)CO)C[C@H](C)[C@@H](CN(C)Cc1ccc(Cl)c(Cl)c1)OCCCC[C@H](C)O2	-15.3	.	.	.	8.1	6.1
Cc1c(C(=O)Nc2cccc([N+](=O)[O-])c2)csc1-c1ccccc1	.	-33.5	-26.3	-58.8	.	.
COc1ccc(NC(=O)c2noc3c2CCC3)cc1	-50.2	-19.5	57.8*	5.7	.	.
C[C@H](CO)N1C[C@H](C)[C@@H](CN(C)C)Oc2c(NC(=O)c3cnccn3)cccc2C1=O	-5.0	.	.	.	0.5	-7.3
C=CCN=C1NC(CCc2ccccc2)C(C(=O)OC)=C(C)N1Cc1cccc(C(F)(F)F)c1 (stereo not drawn)	32.4	.	.	.	62.0*	27.4
CN(C)C(=O)C[C@@H]1CC[C@@H]2[C@H](COC[C@H](O)CN2Cc2ccc(C(F)(F)F)cc2)O1	-5.2	.	.	.	-9.8	0.0
Cc1ccc(-c2nc3ccccc3[nH]2)cc1NC(=O)/C=C/c1ccco1	.	-36.0	-0.8	-37.0	.	.
COc1ccc(CNc2nc3ccccc3s2)cc1OC	-43.2	-33.5	-14.1	22.1	-35.3	-80.2
Cc1ccc2nc(-c3ccc(NC(=O)COC(=O)c4ccc([N+](=O)[O-])o4)cc3)sc2c1	33.9	21.1	77.7*	16.7	82.6*	55.3*
COc1ccc(N2C(=O)CC(Sc3nnnn3-c3ccc(F)cc3)C2=O)cc1 (stereo not drawn)	95.0*	-6.5	-11.5	6.3	-18.0	13.4
C[C@@H]1CCCCO[C@@H](CN(C)C)[C@H](C)CN([C@@H](C)CO)C(=O)c2cc(NS(C)(=O)=O)ccc2O1	-10.9	.	.	.	-4.6	-0.4
Cc1ccc(Nc2nc(CSc3nnc(-c4cccnc4)n3-c3ccccc3C)cs2)cc1	-4.0	50.7*	52.6*	-7.1	0.0	-6.6
C=CCN=c1scc(C)n1/N=C/c1ccc(O)c(O)c1	-11.7	31.7	-6.0	-8.4	-40.4	-2.2
O=C(NCc1ccccc1)c1noc2c1CCCCC2	.	-19.6	-4.1	-34.5	.	.
COc1ccc(NC(=O)c2cc(-c3ccccc3Cl)on2)cc1	-29.2	-77.6	-30.5	-18.9	-34.6	-77.6
Cc1ccc(F)cc1CNC(=O)c1cc(COc2ccc3ncccc3c2)on1	4.2	45.9	75.3*	10.3	-19.2	1.5
C[C@H]1CN([C@@H](C)CO)C(=O)c2cccc(NS(=O)(=O)c3ccccc3)c2O[C@H]1CN(C)C(=O)Nc1ccc(F)cc1	9.1	.	.	.	2.2	-2.1
CN1c2ccc(-c3cccc(C#N)c3)cc2[C@H]2[C@H](CCN2S(=O)(=O)c2cccc(F)c2)[C@H]1CO	26.1	.	.	.	4.3	15.1
COc1ccc(C)cc1NC(=O)ON=C1CCCCC1	-8.0	-6.5	-18.8	.	-8.4	-0.8
CCOC(=O)C(=Cc1cc(=O)c(OC)co1)C(=O)OCC	22.4	41.8	98.1*	23.4	?	70.1*
CCOC(=O)c1ccc(-c2ccc(N3C(c4ccsc4)=Cc4ccc(F)cc4C3c3c[nH]c4ccc(C#N)cc34)cc2)cc1F (stereo not drawn)	-36.1	14.1	53.5*	.	5.4	-3.4
COC(=O)c1ccccc1S(=O)(=O)N1CCC(NC(=O)C(Cc2cccc(OC)c2OC)NC(C)=O)CC1 (stereo not drawn)	6.8	7.7	1.9	0.5	-3.1	3.2
CCOc1ccc(N(CC(=O)Nc2ccccc2OCC)S(=O)(=O)c2c(C)noc2C)cc1	80.0*	20.3	-4.9	9.3	-4.8	42.4
SMILES	PAX8 reporter	TROY signal inh	TWEAK Fn14 block	EBV LMP1 NFkB	LGR2 antag	EWS-Fli inh
O=C(N/N=C/c1cn(-c2ccccc2)nc1-c1cc2ccccc2o1)c1ccncc1	9.5	28.2	69.6*	-4.0	-21.7	.
Cc1cccc(S(=O)(=O)N2CCCCN3[C@H](C2)[C@@H](c2ccc(C#CC(C)C)cc2)[C@@H]3CO)c1	38.5	.	.	.	11.8	1.4
O=C(N/N=C/c1coc2ccc(Cl)cc2c1=O)c1ccc(O)cc1	-7.4	25.4	69.5*	-3.8	7.7	3.4
COc1ccc2cc1Oc1ccc(cc1)C[C@H]1c3cc(c(OC)cc3CCN1C)Oc1c(OC)c(OC)cc3c1[C@H](C2)N(C)CC3	38.8	-7.4	-29.1	-11.5	.	57.5*
COc1ccc2c3c([nH]c2c1)[C@@H](CO)N(C(=O)Nc1ccc(F)cc1)CC31CN(C(=O)Nc2c(C)noc2C)C1	-27.5	.	.	.	17.4	-10.9
COc1ccc(-c2ccc(C3[C@@H]4CN(C(=O)Nc5cccc(F)c5)C[C@H]3N4)cc2)cc1 (stereo partly drawn)	100.0*!	.	.	.	-21.9	8.8
CN1CCN(c2nc(-c3ccc(C(C)(C)C)cc3)nc3ccccc23)CC1	?	77.8*	84.6*	-2.2	-24.5	45.5
Cc1ccccc1OCc1nnc(SCc2cc(=O)[nH]c3ccccc23)n1-c1ccccc1	70.7*	9.2	4.0	6.5	13.8	12.0
C[C@@H]1CCCCO[C@H](CN(C)S(=O)(=O)c2ccc(Cl)cc2)[C@@H](C)CN([C@@H](C)CO)C(=O)c2cc(NS(=O)(=O)c3cn(C)cn3)ccc2O1	-5.2	.	.	.	5.0	-3.0
CC=Cc1ccc2n(c1=O)C[C@H]1[C@H](CO)[C@@H](C(=O)NCCC)[C@@H]2N1C(=O)C1CCCC1 (mixture of isomers)	.	.	.	.	3.7	-6.4
c1ccc(-c2noc(-c3cccc4ccccc34)n2)nc1	.	20.3	76.8*	-1.3	.	.
C/C(=C(/NC(=O)c1ccccc1)C(=O)O)c1ccco1	-5.3	6.0	86.7*	-5.5	-3.8	-1.4
O=C(CCCN1C(=O)/C(=C\c2cccc(Br)c2)SC1=S)Nc1cccnc1	105.7*	10.7	36.7	14.3	39.8	25.2
O=C(Nc1cccc(O)c1)c1cccc(S(=O)(=O)Nc2cccc(O)c2)c1	38.2	9.3	-4.9	49.0*	-5.6	-3.1
COc1ccc(NC(=O)N(C)C[C@@H]2OCCCC[C@@H](C)Oc3ccc(NS(=O)(=O)c4ccccc4)cc3C(=O)N([C@H](C)CO)C[C@@H]2C)cc1	-4.7	.	.	.	2.5	-5.8
CN(C)c1cc[n+](CC(=O)Nc2ccc(Cl)c([N+](=O)[O-])c2)cc1	62.9*	25.9	3.2	-12.5	1.9	18.4
CCCC(=O)OCCNc1cc(Sc2nc3ccccc3[nH]2)c2nonc2c1[N+](=O)[O-]	85.6*	44.4	40.5	11.5	-5.3	.
Cc1ccc(S(=O)(=O)Nc2ccc3c(c2)C(=O)N([C@@H](C)CO)C[C@@H](C)[C@@H](CN(C)S(=O)(=O)c2ccccc2)OCCCC[C@H](C)O3)cc1	2.9	-3.3	7.9	1.9	3.2	11.8
C[C@H](CO)N1C[C@H](C)[C@@H](CN(C)CC2CCCCC2)Oc2c(NS(=O)(=O)c3ccc(Cl)cc3)cccc2C1=O	-1.9	.	.	.	12.8	-1.4
